According to PubChem BioAssay:
The source made the active and inactive calls.

Legend:
[1] = test system: PRMT1 (protein arginine N-methyltransferase 1); test: small molecules binding arginine methyltransferase PRMT1 – biochemical, small-molecule microarray, 635 nm fluorescence, primary screen (AID 1088); settings: higher = more signal;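 also: binding of Prmt1 protein to compounds spotted on small-molecule microarray slides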
[2] = growth effects on S. cerevisiae YJM789 – YJM789 clinical isolate, OD600, 24 h, basal, primary screen (AID 1089); settings: higher = more signal, called active from +8 up or from −8 down;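 also: growth of clinical yeast isolate S. cerevisiae YJM 789 seeded 1000 cells per well; test concentration not given here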
[3] = S. pombe growth modifiers, basal conditions – strain 972, OD600, 24 h, no modulator, primary screen (AID 1090);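 also: basal condition with compound alone and no growth modifier present; test concentration not given here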; settings: S. pombe 972 growth, higher = more signal, called active from +8 up or from −8 down
[4] = budding yeast growth modifiers under rapamycin – strain BY4716, OD600, 96 h, primary screen (AID 1091); also: test concentration not given here; settings: S. cerevisiae BY4716 + rapamycin, higher = more signal, called active from +8 up or from −8 down
[5] = molecular target: Torsin-1A-interacting protein 2 (Homo sapiens) (UniProt Q8NFQ8); test: small molecules binding lysate-expressed LULL1 – cell lysate, human LULL1 lysate, 635/667 nm fluorescence, primary screen (AID 1092); settings: small-molecule microarray, hLULL1 lysate binding, 635 nm fluorescence; higher = more signal;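 also: probe is lysate of COS7 cells overexpressing human LULL1; score merges per-feature 667 nm fluorescence with signal-to-noise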
[6] = optical density change of DRC41 E. coli – strain DRC41, OD650, 24 h, E. coli filamentation project, primary screen (AID 1093);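 also: MC1000 strain lacking acrAB efflux and sulA so SOS filamentation is blocked; test concentration not given here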; settings: E. coli DRC41 growth, higher = more signal, called active from +8 up or from −8 down
[7] = probe aLefty2 binding to arrayed compounds – biochemical, biotinylated probe, 635/667 nm fluorescence, primary screen (AID 1094); settings: small-molecule microarray, higher = more signal;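 also: score merges spot fluorescence near 667 nm with spot signal-to-noise ratio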
[8] = test system: Noggin (protein binding on small-molecule microarray); test: small molecules binding Noggin protein – biochemical, 635/667 nm fluorescence, primary screen (AID 1095); settings: 635 nm fluorescence, higher = more signal;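 also: score merges 667 nm feature fluorescence with signal to noise over triplicate slides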
[9] = molecular target: Neurogenic locus notch homolog protein 3 (Homo sapiens) (UniProt Q9UM47); test: small molecules binding NOTCH3 protein – biochemical, 635/667 nm fluorescence, primary screen (AID 1096); settings: small-molecule microarray, 635 nm fluorescence, higher = more signal
[10] = probe aEGFR binding to arrayed compounds – biochemical, biotinylated probe, 635/667 nm fluorescence, primary screen (AID 1097); settings: small-molecule microarray, higher = more signal;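 also: probe is a biotinylated anti-EGFR antibody binding compounds printed on slides; score combines fluorescence near 667 nm and signal to noise of each spot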

Chain of Neurogenic locus notch homolog protein 3 (Homo sapiens) (Q9UM47 whole entry, looked up): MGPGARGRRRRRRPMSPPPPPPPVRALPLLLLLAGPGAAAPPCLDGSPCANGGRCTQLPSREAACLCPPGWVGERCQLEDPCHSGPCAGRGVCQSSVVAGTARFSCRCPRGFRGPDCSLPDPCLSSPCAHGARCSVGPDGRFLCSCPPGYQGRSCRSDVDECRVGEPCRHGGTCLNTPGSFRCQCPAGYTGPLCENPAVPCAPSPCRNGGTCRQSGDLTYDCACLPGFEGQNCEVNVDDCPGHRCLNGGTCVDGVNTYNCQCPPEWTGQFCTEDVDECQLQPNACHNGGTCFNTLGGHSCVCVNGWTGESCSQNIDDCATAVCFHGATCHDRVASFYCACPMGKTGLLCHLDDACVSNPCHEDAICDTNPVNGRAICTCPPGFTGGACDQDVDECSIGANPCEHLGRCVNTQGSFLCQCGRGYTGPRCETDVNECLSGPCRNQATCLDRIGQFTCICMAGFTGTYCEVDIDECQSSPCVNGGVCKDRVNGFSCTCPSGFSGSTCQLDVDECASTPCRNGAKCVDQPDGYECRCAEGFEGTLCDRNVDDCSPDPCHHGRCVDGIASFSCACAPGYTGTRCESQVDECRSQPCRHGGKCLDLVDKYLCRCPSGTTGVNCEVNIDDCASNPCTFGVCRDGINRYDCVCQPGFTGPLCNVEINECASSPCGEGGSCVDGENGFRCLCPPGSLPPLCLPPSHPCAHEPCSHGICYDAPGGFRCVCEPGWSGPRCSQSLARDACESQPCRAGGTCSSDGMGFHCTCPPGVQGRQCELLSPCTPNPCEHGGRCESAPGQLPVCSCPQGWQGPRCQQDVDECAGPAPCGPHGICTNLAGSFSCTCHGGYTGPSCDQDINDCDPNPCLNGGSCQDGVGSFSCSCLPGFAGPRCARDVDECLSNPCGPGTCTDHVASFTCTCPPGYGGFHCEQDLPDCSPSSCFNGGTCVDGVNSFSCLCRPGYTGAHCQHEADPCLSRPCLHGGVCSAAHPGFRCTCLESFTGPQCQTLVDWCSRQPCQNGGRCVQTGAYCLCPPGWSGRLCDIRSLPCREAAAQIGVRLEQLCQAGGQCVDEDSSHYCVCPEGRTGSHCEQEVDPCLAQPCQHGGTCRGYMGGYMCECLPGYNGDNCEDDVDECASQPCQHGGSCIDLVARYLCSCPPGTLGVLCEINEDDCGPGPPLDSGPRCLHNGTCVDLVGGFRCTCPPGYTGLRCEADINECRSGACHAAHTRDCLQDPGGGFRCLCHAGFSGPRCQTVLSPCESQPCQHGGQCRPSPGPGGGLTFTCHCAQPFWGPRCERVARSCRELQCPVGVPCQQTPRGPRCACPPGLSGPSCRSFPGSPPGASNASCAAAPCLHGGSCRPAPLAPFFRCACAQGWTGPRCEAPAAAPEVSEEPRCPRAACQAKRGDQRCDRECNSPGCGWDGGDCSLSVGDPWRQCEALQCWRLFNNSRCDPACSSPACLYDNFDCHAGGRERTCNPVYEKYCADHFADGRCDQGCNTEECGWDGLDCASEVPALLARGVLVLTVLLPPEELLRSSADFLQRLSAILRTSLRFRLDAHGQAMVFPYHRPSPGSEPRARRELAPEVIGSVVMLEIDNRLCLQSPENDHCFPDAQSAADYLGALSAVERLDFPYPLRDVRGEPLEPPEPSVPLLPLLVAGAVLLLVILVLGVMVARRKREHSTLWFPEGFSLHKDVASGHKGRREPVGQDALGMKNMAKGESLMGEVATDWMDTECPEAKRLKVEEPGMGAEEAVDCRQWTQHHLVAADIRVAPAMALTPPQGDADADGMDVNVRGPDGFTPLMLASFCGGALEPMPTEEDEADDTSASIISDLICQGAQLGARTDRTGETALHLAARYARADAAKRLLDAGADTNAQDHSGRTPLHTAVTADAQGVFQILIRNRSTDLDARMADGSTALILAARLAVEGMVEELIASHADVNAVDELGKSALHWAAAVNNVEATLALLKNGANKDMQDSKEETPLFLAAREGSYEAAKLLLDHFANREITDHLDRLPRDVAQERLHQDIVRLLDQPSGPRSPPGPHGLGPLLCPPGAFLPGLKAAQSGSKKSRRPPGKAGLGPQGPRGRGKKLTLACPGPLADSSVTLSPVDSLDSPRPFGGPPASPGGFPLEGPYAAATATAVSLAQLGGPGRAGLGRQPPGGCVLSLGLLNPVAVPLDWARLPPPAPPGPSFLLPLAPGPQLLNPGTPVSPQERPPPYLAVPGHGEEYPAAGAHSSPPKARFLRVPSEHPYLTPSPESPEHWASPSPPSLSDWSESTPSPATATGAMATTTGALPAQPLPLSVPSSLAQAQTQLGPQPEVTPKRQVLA
Chain of Torsin-1A-interacting protein 2 (Homo sapiens) (Q8NFQ8 whole entry, looked up): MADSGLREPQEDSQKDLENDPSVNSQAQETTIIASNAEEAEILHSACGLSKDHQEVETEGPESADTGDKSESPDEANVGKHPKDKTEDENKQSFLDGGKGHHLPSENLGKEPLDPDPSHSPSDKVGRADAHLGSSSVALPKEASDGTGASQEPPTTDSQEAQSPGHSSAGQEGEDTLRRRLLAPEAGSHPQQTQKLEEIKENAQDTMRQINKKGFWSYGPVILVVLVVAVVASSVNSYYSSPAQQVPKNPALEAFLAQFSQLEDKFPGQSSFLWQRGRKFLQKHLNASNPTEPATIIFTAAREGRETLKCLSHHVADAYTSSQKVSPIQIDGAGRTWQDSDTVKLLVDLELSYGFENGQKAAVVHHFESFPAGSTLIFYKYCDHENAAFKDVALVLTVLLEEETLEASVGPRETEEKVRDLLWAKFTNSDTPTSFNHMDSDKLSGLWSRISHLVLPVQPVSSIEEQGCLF

Row | Structure (SMILES) | composite z-score [1] | z-score [2] | z-score [3] | z-score [4] | composite z-score [5] | z-score [6] | composite z-score [7] | composite z-score [8] | composite z-score [9] | composite z-score [10]
1 | COC(=O)[C@@]1(Cc2ccc(F)cc2)[C@H]2c3cc(C(=O)N(C)C)n(Cc4cc(F)c(F)c(F)c4)c3C[C@H]2CN1C(=O)c1ccccc1 | -0.0972 | 0.0065 (inactive) | 1.72 (inactive) | 2.54 (inactive) | 3.07 | -0.535 (inactive) | 0.376 | -0.592 | 1.03 | 0.487
2 | COCCOC(=O)N1C(=O)[C@@]2(c3cc(C#CCC(C(=O)OC)C(=O)OC)ccc31)[C@H](C(=O)N1CCN(c3ncccn3)CC1)[C@H]1C(=O)O[C@H](c3ccccc3)[C@H](c3ccccc3)N1[C@@H]2c1ccccc1OCCO | 1.55 | 1.59 (inactive) | 1.33 (inactive) | 6.3 (inactive) | 1.88 | 0.156 (inactive) | -0.0726 | 1.71 | 1.06 | 0.0537
3 | O=C1O[C@@H](c2ccccc2)[C@@H](c2ccccc2)N2[C@@H](c3ccccc3OCCO)[C@]3(C(=O)Nc4ccccc43)[C@@H](C(=O)Nc3nc4ccccc4s3)[C@H]12 | 1.53 | 1.13 (inactive) | -0.205 (inactive) | 2.85 (inactive) | 3.22 | 1.26 (inactive) | -0.215 | 1.53 | 1.04 | 0.148
4 | O=C1C[C@@](C(=O)NCCN2CCOCC2)(c2ccc([N+](=O)[O-])cc2)[C@@H](c2ccc(CO)cc2)N1CC12CC3CC(CC(C3)C1)C2 | 1.53 | -1.41 (inactive) | -17.2 (active) | -1.37 (inactive) | 3.31 | -2.26 (inactive) | 0.0211 | 1.4 | 1.09 | 0.0778
5 | CCOC(=O)[C@H]1C/C=C/C[C@H](C(=O)OCC)C(=O)O[C@H]2[C@@H](OC)O[C@H](CO)[C@@H](OC(=O)c3c(OC)cccc3OC)[C@@H]2OC1=O | 1.33 | 0.172 (inactive) | -1.13 (inactive) | 3.72 (inactive) | 2.86 | -0.901 (inactive) | 0.573 | 1.15 | 0.982 | -0.0921
6 | NC(=O)[C@@H]1[C@H]2C(=O)O[C@H](c3ccccc3)[C@H](c3ccccc3)N2[C@H](c2ccc(O)cc2)[C@@]12C(=O)Nc1ccccc12 | 1.41 | 0.0549 (inactive) | -1.41 (inactive) | 0.386 (inactive) | 3.53 | 1.11 (inactive) | -0.107 | -0.952 | 0.118 | -0.289
7 | Oc1ccc2cc[n+](Cc3sc4ccccc4c3Cl)cc2c1 | 0.599 | 0.0335 (inactive) | -1.43 (inactive) | 2.3 (inactive) | 3.37 | -1.82 (inactive) | 0.217 | 0.311 | 0.207 | -0.0409
8 | COc1ccc([Si](C)(C)[C@H]2[C@H](CCO)O[C@@]3(C(=O)N(Cc4ccc(N(C=O)c5ccccc5)cc4)c4ccccc43)[C@@H]2C)cc1 | 0.258 | 1.09 (inactive) | 0.302 (inactive) | 25.2 (active) | 1.12 | 0.759 (inactive) | -0.107 | 0.0352 | 0.033 | -0.162
9 | CC(C)C(O)C1C=CC2C(=O)NC(=O)C2N1Nc1ccc(Cl)cc1Cl (stereo not given) | 0.119 | 0.376 (inactive) | -0.843 (inactive) | 1.5 (inactive) | 3.18 | -0.805 (inactive) | 0.112 | -0.463 | 0.0316 | -0.122
10 | O=C(OCc1ccccc1)C1=CCC2c3[nH]c4ccccc4c3C(=O)C1N2S(=O)(=O)c1ccccc1[N+](=O)[O-] (stereo not given) | 1.52 | 0.802 (inactive) | 1.1 (inactive) | 7.14 (inactive) | 3.57 | -0.639 (inactive) | 0.0673 | 0.614 | 1.03 | -0.112
11 | CC(C)=CCCC(C)=CC(O)C1C=CC2C(=O)N(C)C(=O)C2N1Nc1ccccc1 (stereo not given) | 1.55 | -0.193 (inactive) | -1.26 (inactive) | 2.76 (inactive) | 3.29 | -0.339 (inactive) | 0.245 | 0.411 | 1.03 | 0.167
12 | OCCCC1=CC(c2cccs2)N(Cc2cc3c(cc2Br)OCO3)CC1 (stereo not given) | 0.591 | -0.678 (inactive) | -1.05 (inactive) | -0.274 (inactive) | 1.17 | -0.414 (inactive) | 0 | 0.915 | 0.208 | -0.0304
13 | CCOC(=O)C[C@H]1[C@H](OC(=O)c2cc3ccccc3oc2=O)[C@@H](NC(=O)c2ccccc2)c2cc(OCCCO)ccc2N1C(=O)c1ccc2ccccc2n1 | 0.258 | 0.157 (inactive) | -0.12 (inactive) | 0.0284 (inactive) | 0.852 | 0.368 (inactive) | -0.193 | 0.918 | 0.662 | -0.0828
14 | COC(=O)[C@H](Cc1ccccc1)N[C@@H](/C=C/C1CC1)[C@H](O)Cc1ccccc1 | 0.136 | -0.701 (inactive) | -7.84 (inactive) | -0.581 (inactive) | 0.521 | -0.296 (inactive) | -0.127 | -0.327 | -0.505 | -0.218
15 | O=C1[C@@]23C=C(Br)[C@H](C[C@@H]2CCOC3)[C@@]12CO2 | -0.414 | 0.24 (inactive) | -2.31 (inactive) | -0.582 (inactive) | 0.102 | -0.0015 (inactive) | -0.217 | 0.721 | 0.372 | 0.0372
16 | COC(=O)C(CC#Cc1ccc2c(c1)[C@]1(C(=O)N2)[C@H](c2ccc(OCCO)cc2)N2[C@H](c3ccccc3)[C@H](c3ccccc3)OC(=O)[C@H]2[C@@H]1C(=O)Nc1nc2ccccc2s1)C(=O)OC | 1.58 | 2.63 (inactive) | 2.22 (inactive) | 3.14 (inactive) | 2.45 | 2.13 (inactive) | -0.175 | 1.41 | 1.09 | 0.0562
17 | C=CCNC(=O)[C@@H]1[C@H]2C(=O)O[C@H](c3ccccc3)[C@H](c3ccccc3)N2[C@H](c2ccc(O)cc2)[C@@]12C(=O)Nc1ccc(C#CCNC(N)=O)cc12 | 0.575 | -0.358 (inactive) | 0.112 (inactive) | 1.69 (inactive) | 2.13 | -1.11 (inactive) | -0.117 | 0.385 | 0.0332 | -0.172
18 | CCCCC(CC)C(O)C1C=CC2C(=O)N(Cc3ccccc3)C(=O)C2N1n1cnnc1 (stereo not given) | 0.249 | -0.279 (inactive) | -0.359 (inactive) | -0.435 (inactive) | 0.77 | -1.05 (inactive) | -0.0238 | -0.0141 | -0.22 | -0.0253
19 | CC(C)C(CO)N1C(=O)[C@@H]2C3C(=O)OCCC/C=C\[C@H]3OC23C=CCN(CCN2CCOCC2)C(=O)[C@@H]13 (stereo not given in full) | 0.463 | 0.366 (inactive) | -0.21 (inactive) | 0.205 (inactive) | -0.272 | -0.241 (inactive) | -0.245 | 0.0867 | 0.0008 | -0.146
20 | C=CC[C@@]1(C(=O)NCCN2CCOCC2)N=C(c2ccc(OCCCO)cc2)O[C@@H]1c1ccccc1N=[N+]=[N-] | 0.513 | 0.658 (inactive) | -0.211 (inactive) | 0.408 (inactive) | 2.03 | -0.0403 (inactive) | 0.293 | 0.26 | -0.483 | 0.38
21 | CO[C@H]1O[C@H](CO)[C@@H](OC(=O)Nc2ccccc2)[C@H](OC(=O)Nc2ccccc2)[C@@H]1OC(=O)Nc1ccccc1 | 1.53 | 1.24 (inactive) | 0.975 (inactive) | 3.37 (inactive) | 3.66 | -0.0493 (inactive) | 0.232 | 1.38 | 1.06 | 0.138
22 | Cc1ccc(N2C(=O)c3ccccc3[C@@H](C(=O)NC3CC3)[C@@H]2c2ccc(CO)cc2)nc1 | -1.57 | -1.31 (inactive) | -0.916 (inactive) | -0.486 (inactive) | 2.35 | 0.387 (inactive) | 0.297 | -0.912 | -1.44 | -0.281
23 | CCCCCN1CC=CC23O[C@@H]4C=CCCOC(=O)C4[C@H]2C(=O)N(CCCCCO)[C@@H]3C1=O (stereo not given in full) | -0.192 | -0.286 (inactive) | -0.772 (inactive) | -0.255 (inactive) | 2.3 | 0.764 (inactive) | -0.0288 | -0.589 | -0.147 | -0.203
24 | COc1ccc(/C=C/C=O)cc1 | 0.722 | 1.17 (inactive) | -7.83 (inactive) | 1.01 (inactive) | -0.714 | 0.0062 (inactive) | -0.15 | 0.775 | 0.271 | -0.045
25 | O=C1OCCC/C=C\[C@H]2OC34C=CCN(Cc5ccccc5)C(=O)[C@H]3N(CCCO)C(=O)[C@@H]4C12 (stereo not given in full) | -0.523 | 0.769 (inactive) | -0.0304 (inactive) | 0.972 (inactive) | 1.83 | 0.872 (inactive) | -0.126 | -1.75 | -0.386 | -0.246
26 | COCCOC(=O)N1C(=O)[C@@]2(c3cc(C#Cc4ccc(OC)cc4)ccc31)[C@H](c1ccc(O)cc1)N1[C@H](c3ccccc3)[C@H](c3ccccc3)OC(=O)[C@H]1[C@@H]2C(=O)N1CCc2cc(OC)c(OC)cc2C1 | 1.55 | 0.728 (inactive) | -0.133 (inactive) | 0.803 (inactive) | 2.49 | 1.37 (inactive) | -0.0412 | 0.75 | 1.08 | -0.115
27 | CC(C)C[C@@H]1NC(=O)[C@H](C(C)C)NC(=O)[C@@]23C(=O)N[C@@H](Cc4ccccc4)C2[C@H](C)[C@@]2(C)O[C@H]2C3/C=C/CC/C=C/CNC1=O (stereo not given in full) | 1.55 | -0.0106 (inactive) | -0.328 (inactive) | -0.522 (inactive) | 2.27 | -0.215 (inactive) | -0.0346 | 0.782 | 1.03 | -0.096
28 | CO[C@H]1O[C@H](CO)[C@@H](OC(=O)Nc2cccc(F)c2)[C@H](OC(=O)Nc2ccccc2)[C@@H]1OC(=O)Nc1ccccc1 | 1.53 | 0.347 (inactive) | 1.32 (inactive) | 14.4 (active) | 3.12 | -0.621 (inactive) | 0.182 | 0.286 | 1.09 | 0.181
